FLuc counter: firefly luciferase modulation, counter-screen for miR-21 project; P08659; purified FLuc, Km substrates, luminescence inhibition; Potency, µM (series often up to 57.5 µM), most hits filed as inhibitors; 360,000 tested, 6.9% active; also: nearly all actives have a fitted effect of over 55% in size
Target sequence (P08659 whole entry, looked up): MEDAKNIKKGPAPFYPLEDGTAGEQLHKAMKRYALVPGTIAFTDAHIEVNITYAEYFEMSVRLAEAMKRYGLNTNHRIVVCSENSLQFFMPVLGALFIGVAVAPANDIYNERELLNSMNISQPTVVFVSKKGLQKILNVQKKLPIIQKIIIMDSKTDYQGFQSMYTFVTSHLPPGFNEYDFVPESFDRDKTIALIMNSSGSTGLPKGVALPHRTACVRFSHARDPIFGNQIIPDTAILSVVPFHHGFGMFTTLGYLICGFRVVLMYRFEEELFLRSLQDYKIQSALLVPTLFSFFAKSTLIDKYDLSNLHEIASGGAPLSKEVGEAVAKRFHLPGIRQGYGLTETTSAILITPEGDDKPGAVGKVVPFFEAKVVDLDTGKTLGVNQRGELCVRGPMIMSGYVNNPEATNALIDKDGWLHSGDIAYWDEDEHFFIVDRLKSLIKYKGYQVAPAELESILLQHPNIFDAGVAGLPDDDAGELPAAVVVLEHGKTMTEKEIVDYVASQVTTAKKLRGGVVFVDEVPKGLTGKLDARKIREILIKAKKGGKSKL
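Biochemical qHTS of compounds, final roughly 60 µM downward over six points, against 10 nM purified firefly luciferase using Km concentrations of substrates (10 uM D-luciferin, 10 uM ATP) in Tris acetate pH 7.5 buffer; luminescence output.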
Rab9 promoter act: activates the Rab9 promoter; Huh7 Rab9 promoter-luciferase reporter, luminescence, 24 h; Potency, µM (doses to about 9.22 µM), actives largely listed as activators; 320,000 tested, 2.8% active; also: nearly all actives have a fitted effect of over 60% in size
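Luminescence read-out: Huh7 cells stably expressing Rab9-luciferase, treated 24 h with compound at 37 °C, then lysed with luciferase reagent for 10 min at ambient before reading.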
ELG1 genotox: induces genotoxicity in HEK293T cells with luciferase-tagged ELG1. 330,000 tested, 1.3% active. HEK293T ELG1-luciferase reporter, luminescence, 16 h. Potency, µM (titrated, usually from 46 µM), hits mostly activators; also: nearly all actives have a fitted effect of over 60% in size
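Quantitative HTS format in 1536-well plates. HEK293T ELG1-luciferase reporter cells receive test compound and are incubated 16 hr at 37 °C, 5% CO2; ONE-Glo added, 30 min room temperature, then luminescence read.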
NPC1 prom act: activators of NPC1 promoter | Huh7 NPC1 promoter luciferase reporter, 24 h | Potency, µM (titrated, usually from 9.22 µM), most hits filed as activators | 320,000 tested, 2.4% active; also: nearly all actives have a fitted effect of over 60% in size
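Stably transfected Huh7 (NPC1 promoter→luciferase), 1500 cells/well in Opti-MEM + 10% FBS, 2 h settle, then compound 24 h at 37 °C. Luminescence after 10 min with Amplite reagent.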
SMN2 splice enh: increases expression of the SMN2 splice variant | HEK293 SMN2-luciferase splicing reporter, luminescence, 30-36 h | Potency, µM (highest dose often 46.1 µM), hits mostly activators | 210,000 tested, 2.8% active | AID 1458; also: nearly all actives have a fitted effect of over 55% in size
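qHTS luciferase splicing reporter: luminescence rises when SMN2 exon 7 is included in transfected HEK293 cells. Compound exposure lasted 30-36 h at 37C, with 4.5 mM final sodium butyrate as control, followed by a ONE-Glo read.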
p53 reactivator: re-activators of mutant p53 | H1299 p53-A138V BP100-luciferase reporter, luminescence, 24 h | Potency, µM (titrated, usually from 92.2 µM), usual class: activators | 320,000 tested, 0.063% active | AID 504706; also: nearly all actives have a fitted effect of over 45% in size
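H1299 (p53-null), stable ts p53-A138V + BP100-Luc; 1000 cells/well, Opti-MEM/10% FBS; cpd 4 pt, 1:5; 24 h, 37 deg C, 5% CO2; detection reagent 10 min RT; luminescence.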
A number is an active result; [ ] = another dose, or the depositor's remark. An excerpt weighted towards active compounds, which were near 7.4% of everything screened. Calls follow the shape of the dose curve; as a rule, active = well fitted curve in the direction sought with a large enough effect; inconclusive = small, poorly fitted or top-dose-only effect, or another doubt; inactive = no such curve, though single readings can be large; an effect the other way counts as inactive or inconclusive.

`Cc1nc2cc(NC(=O)Nc3ccc(N4CCOCC4)cc3)ccc2n1C` gave FLuc counter inactive, Rab9 promoter act inactive, ELG1 genotox inactive, NPC1 prom act inactive, SMN2 splice enh inactive and p53 reactivator inactive.
For CN(C)S(=O)(=O)c1cccc(C(=O)Nc2ccc(N3CCOCC3)cc2)c1 the results were FLuc counter inconclusive, Rab9 promoter act inactive, ELG1 genotox inactive, NPC1 prom act inactive and p53 reactivator inactive.
CC(Sc1nc2ccccc2[nH]1)C(=O)Nc1ccc2c(c1)OCCO2 (centres undefined) was read as FLuc counter 21.3µM, Rab9 promoter act inactive, ELG1 genotox inactive, NPC1 prom act inactive, SMN2 splice enh inactive and p53 reactivator inactive.
O=C(N/N=C/c1ccc2c(c1)OCO2)c1ccc2c(c1)OCCO2 was read as FLuc counter 1.9µM, Rab9 promoter act inconclusive, ELG1 genotox inconclusive, NPC1 prom act inconclusive, SMN2 splice enh 11µM and p53 reactivator inconclusive.
Screening CCOc1ccc(Nc2nc(N)nc(CCl)n2)cc1 returned FLuc counter 3.01µM, Rab9 promoter act inactive, ELG1 genotox inactive, NPC1 prom act inactive and p53 reactivator inactive.
COc1ccc(/C=N/Nc2nnc(-c3ncc[nH]3)c3ccccc23)cc1 was read as FLuc counter 0.34µM, Rab9 promoter act inconclusive, ELG1 genotox inactive, NPC1 prom act 2.8µM, SMN2 splice enh inactive and p53 reactivator inactive.
`COc1cn(-c2ccccc2)nc1C(=O)Nc1ccc(C)cc1` gave FLuc counter 8.5µM, Rab9 promoter act inconclusive, ELG1 genotox inactive, NPC1 prom act inconclusive and p53 reactivator inactive.
For O=C(Cc1cccs1)Nc1cccc(-c2nc3cc4ccccc4cc3[nH]2)c1 the results were FLuc counter 0.849µM, Rab9 promoter act 1.78µM, ELG1 genotox inconclusive, NPC1 prom act 1.58µM, SMN2 splice enh 6.31µM and p53 reactivator inconclusive.
Screening CCOc1ccc(CN(C(=O)c2cc3ccccc3oc2=O)C2CCS(=O)(=O)C2)cc1 (centres undefined) returned FLuc counter 12µM, Rab9 promoter act 3.16µM, ELG1 genotox inconclusive, NPC1 prom act inconclusive and p53 reactivator inactive.
`COc1c(C(=O)Nc2nccs2)ccc2ccccc12` gave FLuc counter 3.01µM, Rab9 promoter act inconclusive, ELG1 genotox inconclusive, NPC1 prom act 1.78µM and p53 reactivator inactive.
For CCC(C)NC(=O)c1sc2ncccc2c1-n1c(C)ccc1C (centres undefined) the results were FLuc counter inactive.
Screening O=C(Nc1ccccc1N1CCOCC1)c1cc2c(s1)CCCCC2 returned FLuc counter 4.8µM, Rab9 promoter act inconclusive, ELG1 genotox inactive, NPC1 prom act inactive and p53 reactivator inactive.
Screening NS(=O)(=O)c1cccc(NC(=O)c2cccc(Oc3ccccc3)c2)c1 returned FLuc counter 11µM, Rab9 promoter act inactive, ELG1 genotox inactive, NPC1 prom act inactive and p53 reactivator inactive.
Screening O=C(CCCC(=O)OCC(=O)c1cccs1)Nc1ccc(Oc2ccccc2)cc1 returned FLuc counter 21µM, Rab9 promoter act inactive, ELG1 genotox inactive, NPC1 prom act inactive, SMN2 splice enh inactive and p53 reactivator inactive.
Screening O=C(COc1ccc2ccccc2c1)NCCNC(=O)COc1ccc2ccccc2c1 returned FLuc counter inactive, Rab9 promoter act inactive, ELG1 genotox inactive, NPC1 prom act inactive, SMN2 splice enh inactive and p53 reactivator inactive.
c1ccc(-c2cccs2)nc1 was read as FLuc counter inactive, Rab9 promoter act inactive, ELG1 genotox inactive, NPC1 prom act inactive and p53 reactivator inactive.
For Cc1ccc(C(=O)Nc2nc3c(s2)CCCC3)o1 the results were FLuc counter 1.7µM, Rab9 promoter act 1µM, ELG1 genotox 1.2µM, NPC1 prom act 3.2µM, SMN2 splice enh 14µM and p53 reactivator inconclusive.
For CCc1ccc(S(=O)(=O)c2nnn3c2nc(NC2CCCC2)c2sccc23)cc1 the results were FLuc counter inactive.
`COc1cc(CCN2C(=O)c3cccc4cccc(c34)C2=O)c(S(=O)(=O)N2CCCCCC2)cc1OC` gave FLuc counter inconclusive, Rab9 promoter act inactive, ELG1 genotox inactive, NPC1 prom act inactive, SMN2 splice enh inactive and p53 reactivator inactive.
`CC1=C(C(=O)OC2CCCC2)C(c2c(F)cccc2Cl)CC(=O)N1` (centres undefined) gave FLuc counter inactive and SMN2 splice enh inactive.
`CC(C)c1nnc(NC(=O)CCC(=O)NC2CC2)s1` gave FLuc counter inactive, Rab9 promoter act inactive, ELG1 genotox inactive, NPC1 prom act inactive and p53 reactivator inactive.
`Cc1ccc2nc(NCc3ccccc3)[nH]c2c1` gave FLuc counter 9.53µM, Rab9 promoter act inconclusive, ELG1 genotox 11.2µM, NPC1 prom act inactive, SMN2 splice enh 8.91µM and p53 reactivator inconclusive.
COC(=O)c1ccc(-c2ncc(-c3cccc4ccccc34)o2)cc1 was read as FLuc counter inconclusive, Rab9 promoter act 1.8µM, ELG1 genotox inactive, NPC1 prom act inconclusive, SMN2 splice enh 11µM and p53 reactivator inconclusive.
Nc1cc(=O)[nH]c2nnc(SCC(=O)Nc3cccc4ccccc34)n12 was read as FLuc counter inactive, Rab9 promoter act inactive, ELG1 genotox inactive, NPC1 prom act inactive and p53 reactivator inactive.
Screening CC1CCCN(Cc2c(O)ccc3c(=O)c(Oc4ccccc4Cl)c(C(F)(F)F)oc23)C1 (centres undefined) returned FLuc counter inactive and SMN2 splice enh inactive.
Cc1oc(-c2cccc(C(F)(F)F)c2)nc1CN1CCOCC1 was read as FLuc counter 27µM, Rab9 promoter act inconclusive, ELG1 genotox inconclusive, NPC1 prom act inactive and p53 reactivator inactive.
O=C(CN1C(=O)C2(SCC(=O)N2c2ccc(Cl)cc2)c2ccccc21)NCCc1ccccc1 (centres undefined) was read as FLuc counter inactive.
Cc1ccc(C)c(CN2C(=O)c3ccccc3S(=O)c3ccc(C(=O)N4CCN(c5ccccc5F)CC4)cc32)c1 (centres undefined) was read as FLuc counter inactive and SMN2 splice enh 0.63µM.
For CCS(=O)(=O)c1ccccc1C(=O)Nc1ccc(-c2nc3ccccc3s2)cc1 the results were FLuc counter 9.53µM.
For COCc1cc(=O)n2[nH]c(-c3ccc(C)cc3)cc2n1 the results were FLuc counter 12µM, Rab9 promoter act inactive, ELG1 genotox 15µM, NPC1 prom act inactive, SMN2 splice enh inactive and p53 reactivator inactive.
For Cc1ccc(C(=O)NC2CCN(Cc3ccccc3)CC2)cc1S(=O)(=O)N1CCOCC1 the results were FLuc counter inactive, Rab9 promoter act inactive, ELG1 genotox 18µM, NPC1 prom act inactive and p53 reactivator inactive.

Compound activity deposited in PubChem BioAssay by National Center for Advancing Translational Sciences (NCATS).
